Laboratory results as given in PubChem BioAssay.
A number with no mark means an inactive call. For some assays here: Measured potencies and affinities stand elsewhere. Calls of active or inactive are those of the source. Unless noted, how the calls were made is not given here.

Experiments:
[1] = antimalarial activity against Dd2 strain (AID 2302;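 active means growth inhibition above 50% at the single 2 µM test dose, taken to imply half-maximal potency below 2 µM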;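 further: 0% = DMSO untreated growth and 100% = chloroquine plus artemisinin killed control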); conditions: P. falciparum Dd2 in RBCs, LDH growth readout, 72 h; at 2 µM; stronger effect = higher value
[2] = human hepatoma cell viability loss – ATP luminescence, cytotoxicity control for P. falciparum antimalarial project, primary screen (AID 2303;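 active means inhibition above 50%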;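 further: 0% = DMSO wells and 100% = digitonin-killed cells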); conditions: HepG2 viability, 24-48 h, at 10 µM, stronger effect = higher value
[3] = biological target: L-lactate dehydrogenase (Plasmodium falciparum (isolate CDC / Honduras)) (UniProt Q27743); test: PfLDH activity inhibition – cell lysate, 3D7 strain, counter-screen for P. falciparum growth inhibition project (AID 2304);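 further: 0% = vehicle and 100% = reference inhibitor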; conditions: P. falciparum 3D7 crude extract, LDH APAD/NBT absorbance; at 2 µM; stronger effect = higher value
[4] = inhibition of 3D7 malaria parasite growth – strain 3D7 (AID 2306);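 further: 0% = DMSO wells and 100% = chloroquine plus artemisinin control wells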; conditions: P. falciparum 3D7 erythrocytic growth, LDH absorbance, 72 h; at 2 µM; stronger effect = higher value
[5] = biological target: Calcium-dependent protein kinase 1 (Plasmodium falciparum (isolate 3D7)) (UniProt P62344); test: PfCDPK1 kinase inhibitors, biochemical, TCAMS library (AID 1159585; cut-off not given, nearly all actives have IC50 up to about 0.98 µM;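 further: inhibitors leave more ATP so luminescence rises with inhibition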); conditions: recombinant PfCDPK1, Kinase-Glo ATP depletion luminescence
[6] = biological target: Plasmodium falciparum protein kinase 6 (PK6, PF3D7_1337100) (UniProt Q8IDW1); test: PfPK6 kinase inhibitors, biochemical, TCAMS library (AID 1159586); conditions: recombinant PfPK6, Kinase-Glo ATP depletion luminescence
[7] = biological target: Protein kinase 7 (PK7), Plasmodium falciparum 3D7 (PF3D7_0213400) (UniProt Q7YTF7); test: inhibition of Plasmodium PK7 catalytic activity – biochemical, TCAMS antimalarial set, Kinase-Glo luminescence (AID 1159587); conditions: recombinant PfPK7, Kinase-Glo ATP depletion luminescence
[8] = biological target: Calcium-dependent protein kinase 4 (Plasmodium falciparum (isolate 3D7)) (UniProt Q8IBS5); test: PfCDPK4 kinase inhibitors, biochemical, TCAMS library (AID 1159588; cut-off not given, nearly all actives have IC50 up to about 0.91 µM); conditions: recombinant PfCDPK4, Kinase-Glo ATP depletion luminescence
Calcium-dependent protein kinase 4 (Plasmodium falciparum (isolate 3D7)), sequence (Q8IBS5 whole entry, looked up): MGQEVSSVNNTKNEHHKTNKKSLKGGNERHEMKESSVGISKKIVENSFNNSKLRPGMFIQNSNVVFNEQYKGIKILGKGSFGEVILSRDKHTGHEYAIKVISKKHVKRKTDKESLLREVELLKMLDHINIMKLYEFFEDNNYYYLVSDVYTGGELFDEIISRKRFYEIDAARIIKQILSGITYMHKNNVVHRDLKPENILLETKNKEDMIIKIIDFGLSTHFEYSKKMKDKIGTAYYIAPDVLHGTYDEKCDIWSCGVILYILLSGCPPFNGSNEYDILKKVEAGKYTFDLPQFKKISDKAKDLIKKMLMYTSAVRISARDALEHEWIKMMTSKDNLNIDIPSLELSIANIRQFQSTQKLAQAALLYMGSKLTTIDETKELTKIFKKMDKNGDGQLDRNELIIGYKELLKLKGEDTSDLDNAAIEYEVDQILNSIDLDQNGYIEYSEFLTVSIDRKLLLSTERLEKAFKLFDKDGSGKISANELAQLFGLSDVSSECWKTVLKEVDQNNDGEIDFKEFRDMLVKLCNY

L-lactate dehydrogenase (Plasmodium falciparum (isolate CDC / Honduras)), sequence (Q27743 whole entry, looked up): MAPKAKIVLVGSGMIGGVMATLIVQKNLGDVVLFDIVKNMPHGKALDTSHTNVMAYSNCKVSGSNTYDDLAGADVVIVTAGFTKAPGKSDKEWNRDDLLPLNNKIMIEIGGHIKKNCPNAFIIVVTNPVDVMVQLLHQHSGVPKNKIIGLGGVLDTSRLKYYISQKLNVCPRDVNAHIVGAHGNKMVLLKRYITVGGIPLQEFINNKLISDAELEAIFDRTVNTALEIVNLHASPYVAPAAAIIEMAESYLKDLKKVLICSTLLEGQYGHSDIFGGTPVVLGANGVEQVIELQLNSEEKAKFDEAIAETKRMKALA
Plasmodium falciparum protein kinase 6 (PK6, PF3D7_1337100), sequence (Q8IDW1 1-305): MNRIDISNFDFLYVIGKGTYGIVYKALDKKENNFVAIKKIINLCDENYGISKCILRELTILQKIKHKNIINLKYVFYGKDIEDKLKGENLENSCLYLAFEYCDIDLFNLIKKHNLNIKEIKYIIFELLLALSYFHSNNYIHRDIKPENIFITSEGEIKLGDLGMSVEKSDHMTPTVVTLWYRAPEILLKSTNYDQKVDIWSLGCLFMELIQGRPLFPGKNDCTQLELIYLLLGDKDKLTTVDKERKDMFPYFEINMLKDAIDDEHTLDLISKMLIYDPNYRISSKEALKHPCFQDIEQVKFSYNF
Protein kinase 7 (PK7), Plasmodium falciparum 3D7 (PF3D7_0213400), sequence (Q7YTF7 1-343): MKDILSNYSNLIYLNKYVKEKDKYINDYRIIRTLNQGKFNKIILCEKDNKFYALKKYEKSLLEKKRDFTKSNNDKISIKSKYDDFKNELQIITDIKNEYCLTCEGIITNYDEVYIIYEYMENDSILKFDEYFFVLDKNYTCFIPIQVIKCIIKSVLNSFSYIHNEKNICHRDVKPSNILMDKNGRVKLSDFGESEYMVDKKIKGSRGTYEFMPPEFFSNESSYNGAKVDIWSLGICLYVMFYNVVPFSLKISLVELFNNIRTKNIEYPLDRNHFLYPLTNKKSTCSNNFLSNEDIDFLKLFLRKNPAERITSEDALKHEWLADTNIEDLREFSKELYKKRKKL
Calcium-dependent protein kinase 1 (Plasmodium falciparum (isolate 3D7)), sequence (P62344 whole entry, looked up): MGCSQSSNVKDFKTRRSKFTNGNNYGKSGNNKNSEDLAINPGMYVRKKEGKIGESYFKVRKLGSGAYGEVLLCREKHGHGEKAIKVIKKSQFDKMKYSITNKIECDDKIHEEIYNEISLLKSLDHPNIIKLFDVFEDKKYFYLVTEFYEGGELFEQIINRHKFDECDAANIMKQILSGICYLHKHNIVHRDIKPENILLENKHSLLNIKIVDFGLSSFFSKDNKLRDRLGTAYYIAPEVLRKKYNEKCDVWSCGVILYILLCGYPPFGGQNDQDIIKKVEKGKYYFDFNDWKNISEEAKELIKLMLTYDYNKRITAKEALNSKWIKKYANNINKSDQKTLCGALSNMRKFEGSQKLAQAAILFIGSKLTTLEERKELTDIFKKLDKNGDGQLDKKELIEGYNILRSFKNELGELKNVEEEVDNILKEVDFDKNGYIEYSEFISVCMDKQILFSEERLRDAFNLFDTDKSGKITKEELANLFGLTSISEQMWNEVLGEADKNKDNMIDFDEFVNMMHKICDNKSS

Row | Structure (SMILES) | growth inhibition [1] | inhibition [2] | inhibition [3] [%] | growth inhibition [4] | outcome [5] | outcome [6] | outcome [7] | outcome [8]
1 | COc1ccccc1C1CCN(C2CCC(NC(=O)c3cc4cc(C(C)C)ccc4[nH]3)CC2)CC1 (stereo not given) | 98% (active) | 100% (active) | -4 | 101% (active) | inactive | inactive | inactive | inactive
2 | CS(=O)(=O)c1cccc(-c2ccc3oc(C(N)=O)c(NC(=O)c4cccs4)c3c2)c1 | 77% (active) | 11% | -8 | 86% (active) | inactive | inactive | inactive | inactive
3 | O=C(Nc1ccc(S(=O)(=O)N2CCCCCC2)cc1)c1cc(-c2ccccc2O)n[nH]1 | 76% (active) | 16% | 6 | 100% (active) | inactive | inactive | inactive | inactive
4 | Oc1ccc2[nH]c(-c3cccs3)nc2c1CN1CCC(N2CCCC2)CC1 | 13% | 6% | -3 | 100% (active) | inactive | inactive | inactive | inactive
5 | COc1cc(N)cc2sc(N)nc12 | 99% (active) | 0% | -2 | 99% (active) | inactive | inactive | inactive | inactive
6 | CC1(C)CCC(C)(C)c2c1ccc(C1CCN(CCCCNC(=O)c3ccc(-c4ccc(Cl)cc4)cc3)CC1)c2O | 72% (active) | 100% (active) | -2 | 102% (active) | inactive | inactive | inactive | inactive
7 | CC1(C)N=C(N)N=C(N)N1OCc1cc(Cl)cc2c1OCOC2 | 64% (active) | 65% (active) | -1 | 95% (active) | inactive | inactive | inactive | inactive
8 | COc1ccc(C(=O)Nc2cc(Br)c3c(c2)CNCC3)cc1C(F)(F)F | 4% | 13% | 8 | 90% (active) | inactive | inactive | inactive | inactive
9 | CCCOc1c(CCNCCCCNCCc2ccc3ccccc3c2OCCC)ccc2ccccc12 | 78% (active) | 100% (active) | 7 | 100% (active) | inactive | inactive | inactive | inactive
10 | CCc1c(CCNCCCCCCNCCc2ccc(Br)cc2)ccc(O)c1O | 1% | 11% | -1 | 95% (active) | inactive | inactive | inactive | inactive
11 | CC(C)(C)c1ccccc1OC(=O)c1ccccc1 | 2% | -4% | 0 | 95% (active) | inactive | inactive | inactive | inactive
12 | Cc1[nH]c(C)c(-c2ccc(-c3ccccc3)nc2)c(=O)c1Br | 95% (active) | -3% | -1 | 96% (active) | inactive | inactive | inactive | inactive
13 | c1ccc2cc3c(Nc4ccc(N5CCCCCC5)cc4)ccnc3cc2c1 | 76% (active) | 10% | 1 | 94% (active) | inactive | inactive | inactive | inactive
14 | Cc1nnc(NC(=O)c2cn(-c3ccccc3)nc2-c2ccccc2C)o1 | 87% (active) | 37% | 1 | 93% (active) | inactive | inactive | inactive | inactive
15 | COc1ccc(C2C(C(=O)Nc3ccc4c(c3)OCO4)c3cc(OC)c(OC)cc3C(=O)N2C)cc1 (stereo not given) | 54% (active) | 12% | -4 | 89% (active) | inactive | inactive | inactive | inactive
16 | CN(C)c1ccc(-c2csc(C(=O)NCC3CCN(Cc4cccc(C(F)(F)F)c4)C3)c2)cc1 (stereo not given) | 58% (active) | 15% | -2 | 97% (active) | inactive | inactive | inactive | inactive
17 | CN(C)Cc1ccc(-c2cccc(NC(=O)c3cccc(Cl)c3)c2)cc1 | 12% | 18% | -6 | 96% (active) | inactive | inactive | inactive | inactive
18 | CCCCc1ccc(-c2c(N)nc(N)nc2CC)cc1 | 0% | 63% (active) | -1 | 95% (active) | inactive | inactive | inactive | inactive
19 | COc1cc(OC)c(OC)cc1C=NNc1cc(C)nc2ccccc12 | 95% (active) | 5% | 0 | 100% (active) | inactive | inactive | inactive | inactive
20 | Cc1cnccc1/C=C/c1cccc(OCCCN2CCc3ccc(S(C)(=O)=O)cc3CC2)c1 | 72% (active) | 1% | 1 | 92% (active) | inactive | inactive | inactive | inactive

Row | Structure (SMILES) | growth inhibition [1] | inhibition [2] | inhibition [3] [%] | growth inhibition [4] | outcome [5] | outcome [6] | outcome [7] | outcome [8]
21 | CC(=O)N1CCC(C(=O)Nc2ccc(-c3cccc(-c4nc5ccc(C(F)(F)F)cc5[nH]4)c3)cc2)CC1 | 33% | 82% (active) | -9 | 88% (active) | inactive | inactive | inactive | inactive
22 | OCC(c1ccccc1)n1c(COc2ccc(Cl)cc2)nc2c(OCCCN3CCCCC3)cccc21 (stereo not given) | 68% (active) | 6% | -7 | 90% (active) | inactive | inactive | inactive | inactive
23 | COc1ccc(-c2cccc(NC(=O)c3ccc(Cl)cc3)c2)cc1CN1CCCN(C)CC1 | 95% (active) | 29% | -8 | 101% (active) | inactive | inactive | inactive | inactive
24 | O=C(Cc1cccc(Cl)c1)Nc1ccc(N2CCC(NCc3ccc4ncccc4c3)CC2)cc1 | 8% | 10% | -1 | 81% (active) | inactive | inactive | inactive | inactive
25 | CCCC1N=C(N)N=C(N)N1c1ccccc1 (stereo not given) | -3% | -4% | -6 | 93% (active) | inactive | inactive | inactive | inactive
26 | CCOC(=O)N1CCN(CCCNc2c3ccc(Cl)cc3nc3ccc(OC)cc23)CC1 | 100% (active) | 52% (active) | 3 | 101% (active) | inactive | inactive | inactive | inactive
27 | O=C(N[C@@H](Cc1cc(F)cc(F)c1)[C@H](O)CNCc1cccc(C(F)(F)F)c1)c1cc(C2CCCC2)cc(N2CCCC2=O)c1 | 45% | 37% | -3 | 95% (active) | inactive | inactive | inactive | inactive
28 | Cc1ccc(Nc2nc(C)cc(N3CCN(CCc4ccccc4)CC3)n2)cc1 | 6% | 6% | -9 | 93% (active) | inactive | inactive | inactive | inactive
29 | O=C(Nc1cccc(-c2nn3ccccc3c2-c2ccnc(Nc3cccc(F)c3)n2)c1)c1c(F)ccc(F)c1Cl | 38% | 41% | 5 | 93% (active) | inactive | inactive | inactive | inactive
30 | COc1ccc(CCN2CCC(Nc3nc4ccccc4n3CCc3ccc(OC)cc3)CC2)cc1 | 88% (active) | 34% | -1 | 101% (active) | inactive | inactive | inactive | inactive
31 | c1ccc2c(NCCCCCCCCCNc3ccnc4ccccc34)ccnc2c1 | 100% (active) | 57% (active) | -3 | 101% (active) | inactive | inactive | inactive | inactive
32 | c1ccc(CN2CCN(c3cc(-c4cncc(-c5ccccc5)c4)nc(-c4ccccc4)n3)CC2)cc1 | 12% | 9% | 0 | 88% (active) | inactive | inactive | inactive | inactive
33 | NC(=O)c1ccccc1OCC(=O)Nc1ccc(-c2cccc(-c3nc4ccc(C(F)(F)F)cc4[nH]3)c2)cc1 | 11% | 51% (active) | -8 | 100% (active) | inactive | inactive | inactive | inactive
34 | CC(C)Cn1c(Sc2ccc(C#N)c([N+](=O)[O-])c2)nnc1-c1cccc(Cl)c1 | 95% (active) | 24% | 5 | 98% (active) | inactive | inactive | inactive | inactive
35 | Cc1ccc(-c2nnc(Nc3ccc(OCC(N)=O)cc3)c3ccccc23)cc1S(=O)(=O)NCC1CCCO1 (stereo not given) | 70% (active) | 0% | -2 | 92% (active) | inactive | inactive | inactive | inactive
36 | O=[N+]([O-])c1cccc(C=NNc2ccnc3cc(F)ccc23)c1 | 100% (active) | 4% | -1 | 100% (active) | inactive | inactive | inactive | inactive
37 | CCCCN(C)CC#Cc1ccc2[nH]c(C)c(Cl)c(=O)c2c1 | 97% (active) | -2% | -6 | 98% (active) | inactive | inactive | inactive | inactive
38 | Cc1ccc(NC(=O)NC2CCN(CCCCCNC(=O)/C=C/c3ccc(Cl)c(Cl)c3)CC2)cc1C | 25% | 36% | -3 | 101% (active) | inactive | inactive | inactive | inactive
39 | COc1ccc(CNc2nc(NCc3ccccc3)c3cc(OC)c(OC)cc3n2)cc1OC | 99% (active) | 24% | -6 | 103% (active) | inactive | inactive | inactive | inactive
40 | c1ccc2nc(NCCCCCCCCNc3ccc4ccccc4n3)ccc2c1 | 37% | 52% (active) | -5 | 100% (active) | inactive | inactive | inactive | inactive
